Laboratory results from the supplement of paper PMC11006884.
Of roughly 6,500 targets only a part is listed; those with a hit were picked by preference. About 2% of all pairs of compound and target were hits. Unmarked numbers belong to inactive results.

These targets were tested with COC(=O)C#Cc1ccccc1 [methyl 3-phenylpropiolate] (assay: log2 ratio of iodoacetamide-alkyne labeling of the cysteine site, DMSO over compound (competition); higher = stronger covalent engagement of the cysteine by the compound, active = 1 or more). Conditions: 500 µM; treatment time 1 h; system: HEK293T cell lysate.
How it was run: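 Three replicates, each with duplicate channels, were prepared from HEK293T lysate (2 mg/mL) treated with vehicle or electrophile at 500 µM for 1 h at ambient temperature. Iodoacetamide alkyne was then applied for 1 h, and samples were clicked to sCIP-TMT reagents, pooled, trypsin-digested overnight at 37 °C, enriched on streptavidin, acid-eluted and analysed on Orbitrap Eclipse LC-MS/MS with FAIMS, with FragPipe quantification. The log2 competition ratio per cysteine is the mean control-channel divided by the mean compound-channel reporter intensity. Cysteines quantified in only one replicate were left out.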

Chain of UniProt Q9UHW5 (Q9UHW5 whole entry, looked up): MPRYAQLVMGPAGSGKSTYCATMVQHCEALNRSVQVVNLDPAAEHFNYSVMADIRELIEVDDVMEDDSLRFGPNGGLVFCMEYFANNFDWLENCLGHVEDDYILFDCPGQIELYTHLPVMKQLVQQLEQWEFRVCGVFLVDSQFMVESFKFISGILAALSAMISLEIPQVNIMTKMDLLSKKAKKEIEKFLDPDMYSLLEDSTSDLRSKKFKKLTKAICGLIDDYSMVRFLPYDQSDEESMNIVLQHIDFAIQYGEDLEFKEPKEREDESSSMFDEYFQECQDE
Chain of UniProt Q9UKV3 (Q9UKV3 whole entry, looked up): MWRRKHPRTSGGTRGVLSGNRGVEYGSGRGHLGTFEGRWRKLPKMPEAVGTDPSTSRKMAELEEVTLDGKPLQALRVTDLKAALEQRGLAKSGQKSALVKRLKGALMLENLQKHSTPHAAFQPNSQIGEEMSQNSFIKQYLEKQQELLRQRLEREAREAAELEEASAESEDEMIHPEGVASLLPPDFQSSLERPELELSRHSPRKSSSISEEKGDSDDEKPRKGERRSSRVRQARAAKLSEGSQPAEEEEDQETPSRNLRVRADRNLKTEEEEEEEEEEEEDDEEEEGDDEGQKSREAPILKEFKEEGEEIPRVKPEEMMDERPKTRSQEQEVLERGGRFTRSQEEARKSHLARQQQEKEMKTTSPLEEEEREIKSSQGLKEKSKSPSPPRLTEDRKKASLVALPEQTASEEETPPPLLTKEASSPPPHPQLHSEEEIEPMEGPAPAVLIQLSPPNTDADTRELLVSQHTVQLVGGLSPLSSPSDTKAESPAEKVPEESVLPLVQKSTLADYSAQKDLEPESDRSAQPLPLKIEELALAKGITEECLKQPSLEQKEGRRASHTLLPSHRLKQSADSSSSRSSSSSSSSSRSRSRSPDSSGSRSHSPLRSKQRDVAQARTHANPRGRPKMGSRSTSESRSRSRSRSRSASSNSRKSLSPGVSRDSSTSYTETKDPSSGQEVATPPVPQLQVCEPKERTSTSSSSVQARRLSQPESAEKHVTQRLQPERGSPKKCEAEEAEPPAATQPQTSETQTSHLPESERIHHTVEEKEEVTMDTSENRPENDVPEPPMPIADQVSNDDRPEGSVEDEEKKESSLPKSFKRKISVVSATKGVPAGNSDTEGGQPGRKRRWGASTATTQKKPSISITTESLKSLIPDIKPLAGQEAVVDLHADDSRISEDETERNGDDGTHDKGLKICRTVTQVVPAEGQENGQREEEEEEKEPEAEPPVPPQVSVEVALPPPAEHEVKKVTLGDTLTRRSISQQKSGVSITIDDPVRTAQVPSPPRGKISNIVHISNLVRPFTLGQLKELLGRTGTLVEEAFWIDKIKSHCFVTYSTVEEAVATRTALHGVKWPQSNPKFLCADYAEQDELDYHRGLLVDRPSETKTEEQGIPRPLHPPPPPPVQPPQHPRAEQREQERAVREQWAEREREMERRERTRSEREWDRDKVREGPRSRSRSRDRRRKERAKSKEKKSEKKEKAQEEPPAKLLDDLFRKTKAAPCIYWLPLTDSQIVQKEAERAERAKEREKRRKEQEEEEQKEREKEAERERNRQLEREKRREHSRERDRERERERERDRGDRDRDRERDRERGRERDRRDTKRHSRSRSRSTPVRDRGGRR
Chain of UniProt Q9Y3F4 (Q9Y3F4 whole entry, looked up): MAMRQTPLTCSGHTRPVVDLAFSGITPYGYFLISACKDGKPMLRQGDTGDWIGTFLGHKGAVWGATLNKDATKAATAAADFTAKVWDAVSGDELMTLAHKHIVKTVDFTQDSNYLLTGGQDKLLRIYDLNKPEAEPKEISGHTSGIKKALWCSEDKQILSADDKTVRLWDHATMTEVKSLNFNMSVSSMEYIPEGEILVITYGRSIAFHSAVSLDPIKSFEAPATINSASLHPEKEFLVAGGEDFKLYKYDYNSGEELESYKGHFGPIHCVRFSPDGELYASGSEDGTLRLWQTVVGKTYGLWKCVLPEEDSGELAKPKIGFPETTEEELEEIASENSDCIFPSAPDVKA
Chain of UniProt Q9C0B0 (Q9C0B0 whole entry): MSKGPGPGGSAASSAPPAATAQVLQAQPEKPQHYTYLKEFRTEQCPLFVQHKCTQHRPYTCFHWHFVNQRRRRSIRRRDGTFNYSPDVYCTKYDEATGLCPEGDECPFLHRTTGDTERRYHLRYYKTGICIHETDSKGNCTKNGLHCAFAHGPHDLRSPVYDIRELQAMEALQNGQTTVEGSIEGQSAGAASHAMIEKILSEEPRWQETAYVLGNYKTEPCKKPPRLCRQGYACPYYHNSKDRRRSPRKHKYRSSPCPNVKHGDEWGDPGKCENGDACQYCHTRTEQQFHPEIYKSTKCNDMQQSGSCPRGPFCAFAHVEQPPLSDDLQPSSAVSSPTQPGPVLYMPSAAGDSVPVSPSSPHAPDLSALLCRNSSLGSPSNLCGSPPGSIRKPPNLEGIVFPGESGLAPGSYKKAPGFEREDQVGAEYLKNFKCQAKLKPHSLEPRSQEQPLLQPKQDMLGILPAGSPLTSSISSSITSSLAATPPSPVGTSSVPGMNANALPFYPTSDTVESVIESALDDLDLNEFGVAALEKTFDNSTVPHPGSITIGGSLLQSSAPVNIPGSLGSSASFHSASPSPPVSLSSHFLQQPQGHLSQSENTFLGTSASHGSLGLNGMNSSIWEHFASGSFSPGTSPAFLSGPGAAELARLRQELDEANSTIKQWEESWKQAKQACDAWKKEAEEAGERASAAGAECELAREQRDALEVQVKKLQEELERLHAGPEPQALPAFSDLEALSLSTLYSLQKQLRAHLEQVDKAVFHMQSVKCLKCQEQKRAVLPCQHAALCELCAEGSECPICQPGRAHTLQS
Chain of UniProt Q9NYH9 (Q9NYH9 whole entry, looked up): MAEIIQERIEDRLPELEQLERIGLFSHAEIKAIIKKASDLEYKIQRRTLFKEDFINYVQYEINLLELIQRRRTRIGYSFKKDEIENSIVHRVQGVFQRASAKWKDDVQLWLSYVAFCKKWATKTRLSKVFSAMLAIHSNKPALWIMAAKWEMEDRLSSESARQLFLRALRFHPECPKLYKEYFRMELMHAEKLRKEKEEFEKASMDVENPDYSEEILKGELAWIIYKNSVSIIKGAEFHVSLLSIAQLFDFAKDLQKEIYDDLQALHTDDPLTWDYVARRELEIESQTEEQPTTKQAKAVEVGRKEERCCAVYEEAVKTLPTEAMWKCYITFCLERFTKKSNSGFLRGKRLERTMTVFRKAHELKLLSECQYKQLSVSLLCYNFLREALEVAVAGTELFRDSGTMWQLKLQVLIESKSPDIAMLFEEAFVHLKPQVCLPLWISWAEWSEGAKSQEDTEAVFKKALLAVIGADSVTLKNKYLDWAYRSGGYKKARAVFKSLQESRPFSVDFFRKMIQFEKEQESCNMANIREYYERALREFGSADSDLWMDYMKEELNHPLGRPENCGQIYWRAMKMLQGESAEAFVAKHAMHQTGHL
Chain of UniProt Q9ULW0 (Q9ULW0 whole entry, looked up): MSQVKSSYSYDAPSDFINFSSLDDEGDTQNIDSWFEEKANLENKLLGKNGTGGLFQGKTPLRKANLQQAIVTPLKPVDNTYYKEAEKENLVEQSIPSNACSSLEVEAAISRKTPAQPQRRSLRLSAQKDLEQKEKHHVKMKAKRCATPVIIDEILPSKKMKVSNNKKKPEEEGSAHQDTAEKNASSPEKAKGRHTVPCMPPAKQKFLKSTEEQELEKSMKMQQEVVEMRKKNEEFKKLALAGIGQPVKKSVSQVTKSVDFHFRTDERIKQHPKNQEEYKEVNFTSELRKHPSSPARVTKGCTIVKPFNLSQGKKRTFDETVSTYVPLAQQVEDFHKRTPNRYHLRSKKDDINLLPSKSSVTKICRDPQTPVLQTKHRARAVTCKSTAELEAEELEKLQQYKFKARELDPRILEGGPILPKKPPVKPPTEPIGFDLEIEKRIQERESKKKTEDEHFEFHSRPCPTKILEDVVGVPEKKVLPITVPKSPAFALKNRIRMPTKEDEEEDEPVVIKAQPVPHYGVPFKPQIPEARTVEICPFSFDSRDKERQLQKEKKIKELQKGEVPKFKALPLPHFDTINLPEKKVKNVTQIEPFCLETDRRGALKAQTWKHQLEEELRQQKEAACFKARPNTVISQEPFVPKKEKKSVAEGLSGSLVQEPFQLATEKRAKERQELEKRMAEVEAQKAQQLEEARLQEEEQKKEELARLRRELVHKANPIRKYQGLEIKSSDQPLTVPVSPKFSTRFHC
Chain of UniProt Q9Y4W6 (Q9Y4W6 whole entry, looked up): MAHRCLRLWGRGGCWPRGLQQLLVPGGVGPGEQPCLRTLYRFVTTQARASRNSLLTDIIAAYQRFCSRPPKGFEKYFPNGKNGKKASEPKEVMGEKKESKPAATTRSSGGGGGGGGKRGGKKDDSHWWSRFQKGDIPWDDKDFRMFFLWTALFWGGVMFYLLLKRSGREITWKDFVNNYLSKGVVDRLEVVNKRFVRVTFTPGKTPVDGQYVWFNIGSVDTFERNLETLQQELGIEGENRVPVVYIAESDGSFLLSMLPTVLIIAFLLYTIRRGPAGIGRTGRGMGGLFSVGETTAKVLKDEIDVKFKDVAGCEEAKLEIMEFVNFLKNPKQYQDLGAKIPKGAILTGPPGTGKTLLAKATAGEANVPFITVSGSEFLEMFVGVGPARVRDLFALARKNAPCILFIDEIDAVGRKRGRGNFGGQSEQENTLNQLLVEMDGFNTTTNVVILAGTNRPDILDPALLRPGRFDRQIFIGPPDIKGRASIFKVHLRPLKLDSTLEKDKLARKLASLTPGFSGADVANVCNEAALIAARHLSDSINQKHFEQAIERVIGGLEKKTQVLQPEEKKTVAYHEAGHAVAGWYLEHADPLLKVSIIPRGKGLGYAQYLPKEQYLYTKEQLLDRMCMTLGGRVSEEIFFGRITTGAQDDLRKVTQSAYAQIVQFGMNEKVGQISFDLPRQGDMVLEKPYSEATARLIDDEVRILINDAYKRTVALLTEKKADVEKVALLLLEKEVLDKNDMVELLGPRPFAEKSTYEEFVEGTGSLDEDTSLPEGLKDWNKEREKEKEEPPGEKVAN
Chain of UniProt Q9NR33 (Q9NR33 whole entry): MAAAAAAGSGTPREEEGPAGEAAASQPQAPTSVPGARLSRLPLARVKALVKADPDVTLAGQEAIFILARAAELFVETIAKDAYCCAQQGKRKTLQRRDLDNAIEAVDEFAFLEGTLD

| Target | log2 ratio of iodoacetamide-alkyne labeling |
| --- | --- |
| UniProt Q9NV64_C29 | 1.11 (active) |
| AFG3L2 C525 (UniProt Q9Y4W6) | 0.198 |
| RNF126 C15 (UniProt Q9BV68) | 0.119 |
| SMYD3 C421 (UniProt Q9H7B4) | 0.00903 |
| FHOD1 C31 (UniProt Q9Y613) | 0.248 |
| ASF1B C178 (UniProt Q9NVP2) | 1.22 (active) |
| LARS C554 (UniProt Q9P2J5) | 1.74 (active) |
| CCDC88C C1520 (UniProt Q9P219) | 1.15 (active) |
| POLE4 C84 (UniProt Q9NR33) | -0.0179 |
| FAM120A C531 (UniProt Q9NZB2) | 1.68 (active) |
| PDS5B C1069 (UniProt Q9NTI5) | 0.199 |
| UniProt Q9Y312_C156 | 0.41 |
| UniProt Q9UPN4_C218 | 0.212 |
| C11orf68 C222 (UniProt Q9H3H3) | 0.528 |
| TRABD C287 (UniProt Q9H4I3) | 0.0519 |
| ACIN1 C691 (UniProt Q9UKV3) | 0.212 |
| NDRG3 C290 (UniProt Q9UGV2) | -0.105 |
| UNC45A C34 (UniProt Q9H3U1) | 0.0992 |
| UNK C383 (UniProt Q9C0B0) | 0.721 |
| KCTD5 C6 (UniProt Q9NXV2) | 0.701 |

| Target | log2 ratio of iodoacetamide-alkyne labeling |
| --- | --- |
| BCAP29 C171 (UniProt Q9UHQ4) | 1.1 (active) |
| STRAP C305 (UniProt Q9Y3F4) | 0.0837 |
| ACTR6 C339 (UniProt Q9GZN1) | 0.248 |
| GNL3 C234 (UniProt Q9BVP2) | 0.259 |
| TPX2 C145 (UniProt Q9ULW0) | 0.384 |
| NCDN C4 (UniProt Q9UBB6) | 1.66 (active) |
| GPN3 C219 (UniProt Q9UHW5) | 0.0998 |
| DIS3 C213 (UniProt Q9Y2L1) | 0.313 |
| UTP6 C175 (UniProt Q9NYH9) | 1.62 (active) |
| OPA3 C164 (UniProt Q9H6K4) | 0.331 |
| DAXX C720 (UniProt Q9UER7) | 1.35 (active) |
| ADD3 C73 (UniProt Q9UEY8) | 0.00986 |
| NFU1 C213 (UniProt Q9UMS0) | 0.895 |
| ATG3 C182 (UniProt Q9NT62) | 0.632 |
| SETD2 C958 (UniProt Q9BYW2) | 1.02 (active) |
| CHCHD3 C112 (UniProt Q9NX63) | 0.0891 |
| WIPI2 C393 (UniProt Q9Y4P8) | 1.22 (active) |
| STUB1 C199 (UniProt Q9UNE7) | 0.493 |
| RBM27 C776 (UniProt Q9P2N5) | 0.232 |
| ZMYM2 C852 (UniProt Q9UBW7) | 0.581 |
